Reference: PubChem BioAssay (EPA / NIEHS)
Results filed as inconclusive are left out. The source made the active and inactive calls. Rule for the calls: active = hit-call score of the fitted dose curve at least 0.9, where 1 is the maximum; inconclusive = response in the unintended direction; inactive = score below 0.9.

target: human Ephrin type-A Receptor 1 (EphA1), EPHA1 (gene 2041) (UniProt P21709); assay: NVS_ENZ_hEphA1: NovaScreen (NVS) Enzymatic Assay for human Ephrin type-A Receptor 1 (EphA1) (AID 2283158)
Protocol: NVS_ENZ_hEphA1 is a biochemical, single-readout assay that uses extracted gene-proteins in a cell-free assay. Measurements were taken 1 hour after chemical dosing in a 384-well plate.NVS_ENZ_hEphA1 is one of one assay component(s) measured or calculated from the NVS_ENZ_hEphA1 assay. It is designed to make measurements of enzyme activity, a form of enzyme reporter, as detected with fluorescence intensity signals by Fluorescence and electrophoretic mobility shift technology.Data from the assay component NVS_ENZ_hEphA1 was analyzed into 1 assay endpoint. This assay endpoint, NVS_ENZ_hEphA1, was analyzed in the positive analysis fitting direction relative to DMSO as the negative control and baseline of activity. Using a type of enzyme reporter, loss-of-signal activity can be used to understand changes in the enzymatic activity as they relate to the gene EPHA1. Furthermore, this assay endpoint can be referred to as a primary readout, because this assay has produced multiple assay endpoints where this one serves a enzymatic activity function. To generalize the intended target to other relatable targets, this assay endpoint is annotated to the kinase intended target family, where the subfamily is receptor tyrosine kinase.
Binding assays used specific radioligands (tritiated, iodinated) with non-radioactive competitive displacement ligands in agonist or antagonist protocols (as indicated) and various reference compounds and inhibitors to titrate specific binding to receptors and transporters. Most enzyme assays (CYPs, kinases, phosphatases, proteases, HDACs) used recombinant protein and specific substrates (fluorescence mostly, some colorimetric and radioactive) and inhibitors, followed by a biochemical separation of substrate and product. All assays for the biochemical HTS were initially run in duplicate at a single concentration (10 uM for CYP450 assays and 25 uM for all others). Assay-chemical combinations meeting a pre-defined threshold (e.g., 30% inhibition and other criteria defined below) were then run in singleton concentration-response format with maximum concentration of 20 uM for CYPs and 50 uM for all others. Each assay was run with positive and negative controls, and concurrent controls on every plate. The follow-up (secondary) screen tested active chemical-pairs in concentration series, as well as a few additional assays not tested in the primary screen, some selected negative inactives, and several cases re-run in the concentration series for confirmatory purposes.

human Ephrin type-A Receptor 1 (EphA1), EPHA1 (gene 2041), sequence (P21709 whole entry, looked up): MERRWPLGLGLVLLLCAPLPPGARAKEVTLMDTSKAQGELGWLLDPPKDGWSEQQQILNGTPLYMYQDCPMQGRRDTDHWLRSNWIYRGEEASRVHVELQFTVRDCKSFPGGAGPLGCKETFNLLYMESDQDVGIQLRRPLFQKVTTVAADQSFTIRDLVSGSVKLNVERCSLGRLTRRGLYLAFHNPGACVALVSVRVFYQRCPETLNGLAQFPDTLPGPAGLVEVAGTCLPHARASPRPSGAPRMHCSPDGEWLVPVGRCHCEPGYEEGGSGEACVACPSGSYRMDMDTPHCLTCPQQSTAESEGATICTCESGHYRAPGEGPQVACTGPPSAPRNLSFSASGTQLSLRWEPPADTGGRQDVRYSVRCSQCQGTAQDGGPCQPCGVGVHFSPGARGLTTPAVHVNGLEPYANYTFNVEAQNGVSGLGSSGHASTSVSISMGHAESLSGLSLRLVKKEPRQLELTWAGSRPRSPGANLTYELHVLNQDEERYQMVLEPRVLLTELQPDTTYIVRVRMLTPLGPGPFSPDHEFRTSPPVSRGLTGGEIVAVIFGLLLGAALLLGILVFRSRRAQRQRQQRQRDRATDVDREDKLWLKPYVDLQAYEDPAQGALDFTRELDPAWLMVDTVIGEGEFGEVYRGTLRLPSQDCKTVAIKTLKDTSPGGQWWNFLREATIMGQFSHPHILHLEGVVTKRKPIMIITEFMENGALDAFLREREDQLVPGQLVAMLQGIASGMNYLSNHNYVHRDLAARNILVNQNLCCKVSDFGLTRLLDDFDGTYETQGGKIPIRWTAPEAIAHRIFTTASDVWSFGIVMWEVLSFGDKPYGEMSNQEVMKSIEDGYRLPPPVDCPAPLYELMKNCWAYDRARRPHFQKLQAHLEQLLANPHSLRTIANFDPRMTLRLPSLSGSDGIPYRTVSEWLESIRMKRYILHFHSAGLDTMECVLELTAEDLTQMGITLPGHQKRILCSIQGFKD

Row | SMILES | outcome
1 | ClC1=C(Cl)C(Cl)(Cl)C(Cl)=C1Cl | inactive
2 | COCC(C)O (stereo not drawn) | inactive
3 | C[C@@H]1C[C@H]2[C@@H]3CCC4=CC(=O)C=C[C@]4(C)[C@@]3(F)[C@@H](O)C[C@]2(C)[C@@]1(O)C(=O)COP(=O)(O)O | inactive
